Test results taken from PubChem BioAssay AID1159580 (chemical genetic matrix, 2015).
Where “and” joins values, the source holds several entries; their conditions need not be identical. Identical values can stand only once. The campaign covered roughly 5,500 compounds. About 2,000 (36%) were called active. Another 18% or so got no clear call; they are omitted. No stated cut-off is given here; in the data, active means normalized growth mostly below about 0.91 (no sharp cut-off); inconclusive means no clear call, values can overlap the other calls; inactive means mostly above about 0.92. The list shows a part of the results.

Experiment: chemical genetic growth profiling, strain panel (AID 1159580);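 further: tested at 20 µM; growth read once vehicle control cultures reached saturation at 30 °C; 1 = growth at the plate median or of vehicle wells; lower values mean less growth of the strain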
Settings: S. cerevisiae deletion strains, growth OD

Measured: normalized growth

NC(N)=NC(=O)c1nc(Cl)c(N)nc1N
inactive: locus YAL013W, strain DEP1, active compounds read low 0.935 | locus YAL021C, strain ccr4, active compounds read low 0.977 | locus YAL026C, strain drs2, active compounds read low 1.01 | locus YAL030W, strain snc1, active compounds read low 1.01 | locus YAL040C, strain CLN3, active compounds read low 1 | locus YBL061C, strain skt5, active compounds read low 1.04 | locus YBR009C, strain hhf1, active compounds read low 1.01 | locus YBR021W, strain FUR4, active compounds read low 0.86 | locus YBR023C, strain chs3, active compounds read low 1.04 | locus YBR171W, strain sec66, active compounds read low 1.02 | locus YBR229C, strain ROT2, active compounds read low 1 | locus YBR231C, strain swc5, active compounds read low 1.02 | locus YBR279W, strain paf1, active compounds read low 1.01 | locus YCL011C, strain gbp2, active compounds read low 0.998 | locus YCL016C, strain dcc1, active compounds read low 0.997 | locus YCL029C, strain bik1, active compounds read low 1.02 | locus YCL061C, strain MRC1 (second series), active compounds read low 0.995 | locus YCL061C, strain MRC1, active compounds read low 1.03 | locus YCL069W, strain vba3, active compounds read low 1.02 | locus YCR088W, strain abp1, active compounds read low 1.03 | locus YDL005C, strain med2, active compounds read low 1.02 | locus YDL035C, strain GPR1, active compounds read low 0.983 | locus YDL040C, strain nat1, active compounds read low 1.02 | locus YDL074C, strain BRE1, active compounds read low 0.975 | locus YDL101C, strain DUN1, active compounds read low 1.03 | locus YDL185W, strain tfp1, active compounds read low 1.03 | locus YDL192W, strain arf1, active compounds read low 1.02 | locus YDR001C, strain nth1, active compounds read low 1.04 | locus YDR069C, strain doa4, active compounds read low 1.04 | locus YDR101C, strain arx1, active compounds read low 1.01 | locus YDR137W, strain rgp1, active compounds read low 1.02 | locus YDR159W, strain sac3, active compounds read low 1 | locus YDR162C, strain NBP2, active compounds read low 1.02 | locus YDR195W, strain ref2 1.04 | locus YDR297W, strain sur2, active compounds read low 1.02 | locus YDR318W, strain mcm21, active compounds read low 1.02 | locus YDR334W, strain swr1, active compounds read low 1.01 | locus YDR335W, strain msn5, active compounds read low 1.01 | locus YDR388W, active compounds read low 1.01 | locus YDR392W, strain spt3, active compounds read low 0.988 | locus YDR502C, strain sam2, active compounds read low 1.02 | locus YEL003W, strain gim4, active compounds read low 1.02 | locus YEL037C, strain rad23, active compounds read low 1.02 | locus YEL061C, strain CIN8 (second series), active compounds read low 1.03 | locus YEL061C, strain CIN8, active compounds read low 1 | locus YER002W, strain NOP16, active compounds read low 1 | locus YER015W, strain faa2, active compounds read low 1.03 | locus YER016W, strain bim1, active compounds read low 1.02 | locus YER110C, active compounds read low 1.02 | locus YER111C, strain swi4, active compounds read low 1.03 | locus YER155C, strain BEM2 (second series), active compounds read low 1.05 | locus YER155C, strain BEM2, active compounds read low 1.01 | locus YER167W, strain BCK2, active compounds read low 1 | locus YFR010W, strain ubp6, active compounds read low 1.01 | locus YGL078C, strain dbp3, active compounds read low 1.01 | locus YGL086W, strain mad1, active compounds read low 1.01 | locus YGL167C, strain pmr1, active compounds read low 1.04 | locus YGL173C, strain kem1, active compounds read low 1.04 | locus YGL227W, strain vid30, active compounds read low 1.03 | locus YGL240W, strain doc1, active compounds read low 1.05 | locus YGL248W, strain PDE1, active compounds read low 1.01 | locus YGL253W, strain hxk2, active compounds read low 1 | locus YGR135W, strain pre9, active compounds read low 0.987 | locus YGR229C, strain SMI1, active compounds read low 0.994 | locus YGR252W, strain gcn5, active compounds read low 0.896 | locus YHR013C, strain ard1, active compounds read low 0.998 | locus YHR027C, strain rpn1, active compounds read low 1.02 | locus YHR030C, strain SLT2, active compounds read low 1.01 and 1 | locus YHR079C, strain IRE1 (second series), active compounds read low 1.01 | locus YHR079C, strain IRE1, active compounds read low 1 | locus YHR094C, strain hxt1, active compounds read low 1.01 | locus YHR129C, strain ARP1, active compounds read low 1.02 | locus YHR142W, strain chs7, active compounds read low 1.02 | locus YHR200W, strain rpn10, active compounds read low 1.02 | locus YIL066C, strain RNR3, active compounds read low 1.02 | locus YIL073C, strain SPO22, active compounds read low 1 | locus YIL125W, strain kgd1, active compounds read low 1.01 | locus YIR030C, strain dcg1, active compounds read low 1.02 | locus YJL092W, strain hpr5, active compounds read low 1.01 | locus YJL095W, strain BCK1 (second series), active compounds read low 1.03 | locus YJL095W, strain BCK1, active compounds read low 0.962 and 1.01 | locus YJL115W, strain asf1, active compounds read low 1.02 | locus YJL129C, strain trk1, active compounds read low 1.04 | locus YJL134W, strain LCB3, active compounds read low 1 | locus YJL154C, strain vps35, active compounds read low 1.01 | locus YJL164C, strain tpk1, active compounds read low 0.995 | locus YJL166W, strain qcr8, active compounds read low 1.04 | locus YJL168C, strain set2, active compounds read low 1.02 | locus YJL187C, strain SWE1 (second series), active compounds read low 1.01 | locus YJL187C, strain SWE1, active compounds read low 1.02 | locus YJR043C, strain POL32, active compounds read low 1.02 | locus YJR066W, strain TOR1, active compounds read low 0.959 | locus YJR075W, strain HOC1, active compounds read low 1.02
